Records with an inconclusive call do not appear. Active and inactive are the calls of the source. Unless noted, calls follow the shape of the dose curve; as a rule, active = well fitted inhibition curve with a large enough effect; inconclusive = small, poorly fitted or top-dose-only effect; inactive = no such curve, though single readings can be large or run the other way.

The target in assay [1] is Aldehyde dehydrogenase, mitochondrial (Homo sapiens) (UniProt P05091). Put plainly: qHTS for Inhibitors of the Aldehyde Dehydrogenase Family (ALDH2) Confirmatory screens (AID 2061303; active = well fitted inhibition curve with a large enough effect; title and protocol of this record describe different tests; also: nearly all actives have a fitted effect of over 45% in size; also: potency is read from the fitted curve at half-maximal effect). (In general: qHTS replaces the single test concentration by a dilution series.)
Assay [2] is described as follows: qHTS for Inhibitors of the Aldehyde Dehydrogenase Family (ALDH1A2, ALDH1A3, ALDH2, ALDH3A1) (AID 2061307). Also: nearly all actives have a fitted effect of over 50% in size. As to Potency: test system not described further here; potency is read from the fitted curve at half-maximal effect.
The target of assay [3] is Retinaldehyde dehydrogenase 3 (Homo sapiens) (UniProt P47895). Kind of assay: qHTS for Inhibitors of the Aldehyde Dehydrogenase Family (ALDH1A3) Confirmatory screens (AID 2061311). Also: potency is read from the fitted curve at half-maximal effect; nearly all actives have a fitted effect of over 60% in size.
For assay [4], the target named is Retinal dehydrogenase 2 (Homo sapiens) (UniProt O94788). Kind of assay: qHTS for Inhibitors of the Aldehyde Dehydrogenase Family (ALDH1A2) Confirmation screens (AID 2061314). Also: nearly all actives have a fitted effect of over 65% in size. Also: potency is read from the fitted curve at half-maximal effect.
The target in assay [5] is Aldehyde dehydrogenase 1A1 (Homo sapiens) (UniProt P00352). Put plainly: qHTS for Inhibitors of the Aldehyde Dehydrogenase Family (ALDH1A1) Confirmatory screens (AID 2061316). Also: nearly all actives have a fitted effect of over 65% in size. Also: potency is read from the fitted curve at half-maximal effect.
Assay [6] deals with Retinaldehyde dehydrogenase 3 (Homo sapiens) (UniProt P47895). Kind of assay: qHTS for Inhibitors of the Aldehyde Dehydrogenase Family (ALDH1A3) Primary screen (AID 2061315).

Take `CCOc1cc(CNc2ccc(C(=O)O)cc2)ccc1OCc1ccccc1`: the Potency in assay [1] was 2 µM (active); in assay [3], 199 nM (active); in assay [4] it was 2.57 µM (active); in assay [5] it was 6.47 µM (active). Moreover, in assay [2], the Potency result is “inactive”.
Turning to `Cc1ccc(OCCn2c(CCNC(=O)c3ccc([N+](=O)[O-])cc3)nc3ccccc32)cc1`, the values for the Potency in assay [1] and in assay [5] were 22.5 µM (active) and 17.9 µM (active), respectively. Moreover, the Potency result in assay [2], in assay [4] and in assay [6] was “inactive” in each case.
As to `O=C(Nc1ccc(Cl)c(Cl)c1)Nc1cccc(-c2ccncc2)n1`, the Potency entry in assay [1], in assay [2], in assay [4], in assay [6] and in assay [5] was “inactive” each time.
On to `Cc1cc(-c2nnc3n2CCCCC3)c(C)n1-c1ccc(Br)cc1`, for which the Potency result in assay [1], in assay [2] and in assay [6] was “inactive” each time. Moreover, in assay [5], the Potency was 12.7 µM (active).
With `O=c1c2ccccc2nc2sc(Nc3ccc(Sc4ccccc4)cc3)nn12`, the Potency entry in assay [1] and in assay [6] was “inactive” each time. Further, the values for the Potency in assay [2] and in assay [4] were 12.6 µM (active) and 4 µM (active), respectively.
In the case of `Cc1cc(-c2nnc3n2CCCCC3)c(C)n1-c1cccc(C#N)c1`, the Potency entry in assay [1], in assay [2], in assay [4] and in assay [6] was “inactive” each time.
Consider `COc1ccc(C2N(Cc3ccccc3)C(=O)c3ccccc3N2C)cc1COc1ccc(NC(C)=O)cc1` (stereo unspecified), for which the Potency entry in assay [1] and in assay [6] was “inactive” throughout. For the same compound, the Potency in assay [2] is 10.1 µM (active).
Turning to `Cc1ccnc(NC(=S)N2CCN(C)CC2)c1`, the Potency entry in assay [1], in assay [2] and in assay [4] was “inactive” each time. Moreover, the Potency in assay [5] is 20.1 µM (active).
With `O=C(OCC#CCSc1nnc(-c2ccco2)o1)c1ccc(F)cc1`, the figures for the Potency in assay [1] and in assay [5] were 15.9 µM (active) and 8.96 µM (active), respectively. Moreover, the Potency result in assay [2] and in assay [6] was “inactive” throughout.
Take `CC(=O)c1ccc(N2CCN(C(=O)Nc3ccc(C(C)C)cc3)CC2)cc1`: the Potency entry in assay [1] and in assay [2] was “inactive” throughout. Moreover, in assay [5], the Potency was 3.24 µM (active).
Consider `O=S1(=O)N=C(Oc2ccccc2Br)c2ccccc21`, for which the Potency result in assay [1], in assay [2] and in assay [6] was “inactive” throughout.
For `COc1cccc(Cc2nc3ccccc3nc2SCC(=O)N2CCN(c3ccccc3)CC2)c1`, the Potency result in assay [1], in assay [2], in assay [4] and in assay [5] was “inactive” in each case.
Consider `N#Cc1cccc(N2CCN(Cc3ccc(F)c(Cl)c3F)CC2)n1`, for which the values for the Potency in assay [1], in assay [2] and in assay [5] were 15.8 µM (active), 4.58 µM (active) and 14.5 µM (active), respectively.
Consider `CCOc1ccc(-c2cc(C(=O)NCCc3ccc(C)cc3)c3ccccc3n2)cc1`, for which the Potency result in assay [1], in assay [2], in assay [4] and in assay [5] was “inactive” in each case.
As to `N#Cc1cccc(NC(=S)N[C@H]2CO[C@H]3[C@@H]2OC[C@@H]3n2nnnc2Oc2cccc(N3CCOCC3)c2)c1`, the Potency entry in assay [1] and in assay [4] was “inactive” in each case. Besides, the Potency in assay [2] is 6.31 µM (active); in assay [5] it was 10.2 µM (active).
With `Cc1ccc(OCCn2c(CCNC(=O)c3ccc(N)cc3)nc3ccccc32)cc1`, the Potency in assay [1] was 10.1 µM (active); in assay [2], 0.896 µM (active); in assay [4], 7.98 µM (active); in assay [5], 3.18 µM (active). Further, in assay [6], the Potency entry was “inactive”.
Turning to `CCc1ccc(-n2c(=O)c3cccnc3n2CC(=O)Nc2cc(F)ccc2F)cc1`, the Potency entry in assay [1], in assay [2] and in assay [4] was “inactive” throughout.
`COc1ccc(CC(=O)Nc2c(C(=O)N3CCN(c4ccccc4)CC3)oc3ccccc23)cc1OC`: the Potency entry in assay [1], in assay [2] and in assay [4] was “inactive” in each case.
For `O=C(Cn1nc(-c2ccc(F)cc2)ccc1=O)NCCc1ccccc1`, the Potency entry in assay [1], in assay [2], in assay [6] and in assay [5] was “inactive” each time.
`O=C1CCCC2=C1C(c1ccccc1Cl)N=C(c1ccccn1)N2` (stereo unspecified): the Potency result in assay [1], in assay [2] and in assay [6] was “inactive” in each case.
Regarding `CC(=O)/C=C1/C(=O)N(C)c2ccccc21`, the Potency result in assay [1] and in assay [2] was “inactive” throughout. In addition, the Potency in assay [4] was 14.2 µM (active); in assay [5], 4 µM (active).
`Cc1ccc(CSc2ccc3nnc(CCNS(=O)(=O)c4ccc(C)cc4)n3n2)cc1`: the Potency entry in assay [1], in assay [2] and in assay [4] was “inactive” in each case.
Take `O=C(Nc1cccc(-c2nc3cc(Cl)ccc3o2)c1)c1cc([N+](=O)[O-])ccc1N1CCOCC1`: the Potency result in assay [1], in assay [2], in assay [4] and in assay [5] was “inactive” each time.
For the compound `COc1ccnc(NC(=S)N2CCN(c3ccccc3C(F)(F)F)CC2)c1`, the Potency result in assay [1] is “inactive”. Besides, the Potency in assay [2] was 14.1 µM (active); in assay [4] it was 11.3 µM (active); in assay [5], 5.65 µM (active).
Turning to `O=C(O)c1ccc(-n2cccc2/C=C2\SC(=O)N(Cc3cccc(Cl)c3)C2=O)cc1`, the Potency in assay [1] is 11.3 µM (active); in assay [2] it was 1.79 µM (active); in assay [5], 7.98 µM (active). Moreover, the Potency entry in assay [6] was “inactive”.
For the compound `COc1cccc(-n2cc(C(=O)Nc3cccc(C(F)(F)F)c3)c3ccccc3c2=O)c1`, the Potency result in assay [1] and in assay [4] was “inactive” throughout. In addition, the Potency in assay [2] was 11.2 µM (active).
As for `N#Cc1ccc(-c2ccc(CNc3ccc(N4CCN5CCCCC5C4)cc3)o2)cc1` (stereo unspecified), the results for the Potency in assay [1], in assay [2] and in assay [5] were 0.0252 µM (active), 0.449 µM (active) and 8.96 µM (active), respectively. The Potency result in assay [4] and in assay [6] was “inactive” each time.
For the compound `OCc1ccc(-c2ccc3ncnc(N4CCOCC4)c3c2)o1`, the Potency in assay [1] is 11.3 µM (active); in assay [2], 1 µM (active); in assay [5] it was 3.18 µM (active). The Potency result in assay [6] was “inactive”.
For the compound `O=c1[nH]c2ccc(NCc3ccc(-c4ccccc4F)o3)cc2[nH]1`, the values for the Potency in assay [1] and in assay [2] were 0.576 µM (active) and 4.47 µM (active), respectively. In assay [4], the Potency entry was “inactive”.

These data come from PubChem BioAssay (NCATS).
